# Measurements reported in PubChem BioAssay (EPA / NIEHS).
# Where “and” joins values, the source holds several entries; their conditions need not be identical. Identical values can stand only once. Where a structure was tested more than once in an assay, its records may differ in their call. Calls of active or inactive are those of the source. Rule for the calls: active = hit-call score of the fitted dose curve at least 0.9, where 1 is the maximum; inactive = score below 0.9.
# Tests used:
# [1] = read-out: Intercellular Adhesion Molecule 1 (ICAM1), ICAM1 (gene 3383); assay: BSK_BE3C_ICAM1: BioMAP Diversity Plus: BE3C Assay for Intercellular Adhesion Molecule 1 (ICAM1) Biomarker Activity (AID 2284278); conditions: primary human bronchial epithelial cells;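 note: cell-surface ICAM-1 protein level quantified by ELISA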
# How it was run: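 ICAM-1 quantified by ELISA and fitted against DMSO baseline, 24 h post-dosing in BE3C cultures of primary human lung bronchial epithelial cells. Cytotoxicity checked in parallel cultures by total protein SRB staining.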
# [2] = read-out: Interferon-inducible T-cell alpha chemoattractant (ITAC), CXCL11 (gene 6373); assay: BSK_BE3C_ITAC: BioMAP Diversity Plus: BE3C Assay for Interferon-inducible T-cell alpha chemoattractant (ITAC) Biomarker Activity (AID 2284279); conditions: primary human bronchial epithelial cells
# How it was run: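 The assay measures I-TAC levels by ELISA in human primary bronchial epithelial cell cultures 24 hours after chemical treatment. Values reflect signal increase over the DMSO baseline.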
# [3] = read-out: Interleukin-8 (IL8), CXCL8 (gene 3576); assay: BSK_BE3C_IL8: BioMAP Diversity Plus: BE3C Assay for Interleukin-8 (IL8) Biomarker Activity (AID 2284280); conditions: primary human bronchial epithelial cells
# How it was run: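 Measured at 24 h after treatment, IL-8 from human primary bronchial epithelial cells is determined by ELISA, and the response is modelled as increasing relative to DMSO negative control.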
# [4] = read-out: Epidermal growth factor receptor (EGFR), EGFR (gene 1956); assay: BSK_BE3C_EGFR: BioMAP Diversity Plus: BE3C Assay for Epidermal growth factor receptor (EGFR) Biomarker Activity (AID 2284281); conditions: primary human bronchial epithelial cells
# How it was run: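 Measured 24 h after dosing in primary human bronchial epithelial cultures, EGFR was read by ELISA; gain of signal over DMSO control defined activity.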
# KRT18 (gene 3875) = assay: BSK_BE3C_Keratin818: BioMAP Diversity Plus: BE3C Assay for Keratin 818 Biomarker Activity (AID 2284282); conditions: primary human bronchial epithelial cells
# How it was run: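 ELISA readout of Keratin 8/18 in human primary bronchial epithelial cultures after 24 h chemical exposure, DMSO baseline. Parallel SRB staining (0.1%, TCA-fixed, 560 nm) served as cytotoxicity check.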
# [5] = read-out: Matrix Metallopeptidase 9 (MMP9), MMP9 (gene 4318); assay: BSK_BE3C_MMP9: BioMAP Diversity Plus: BE3C Assay for Matrix Metallopeptidase 9 (MMP9) Biomarker Activity (AID 2284283); conditions: primary human bronchial epithelial cells
# How it was run: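 BE3C, human bronchial epithelial primary cells; 24 h post-dose; MMP-9 by ELISA; positive fit vs DMSO; SRB (0.1%, TCA-fixed, 560 nm) parallel cytotox.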
# [6] = read-out: Plasminogen activator inhibitor-1 (PAI1), SERPINE1 (gene 5054); assay: BSK_CASM3C_PAI1: BioMAP Diversity Plus: CASM3C Assay for Plasminogen activator inhibitor-1 (PAI1) Biomarker Activity (AID 2284284); conditions: primary human coronary artery smooth muscle cells
# [7] = read-out: Monocyte Chemoattractant Protein-1 (MCP1), CCL2 (gene 6347); assay: BSK_hDFCGF_MCP1: BioMAP Diversity Plus: hDFCGF Assay for Monocyte Chemoattractant Protein-1 (MCP1) Biomarker Activity (AID 2284285); conditions: primary human foreskin fibroblasts
# How it was run: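 MCP-1 ELISA readout was taken 24 hours after dosing primary human dermal fibroblasts in the hDFCGF system, with DMSO as baseline. Parallel sulforhodamine B staining of total protein tracked overt cytotoxicity.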
# [8] = BSK_MyoF_SRB: Viability Assessment in the BioMAP Diversity Plus: MyoF Assay (AID 2284267); conditions: primary human lung fibroblasts;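 note: total protein by SRB absorbance in parallel cultures as cytotoxicity measure; cells assessed 24 h after compound addition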
# How it was run: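 Cytotoxicity read-out: after 10% TCA fixation, parallel human lung fibroblast cultures were stained with 0.1% SRB at 24 h post-dosing and read at 560 nm; DMSO served as baseline.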
# [9] = read-out: Matrix Metallopeptidase 1 (MMP1), MMP1 (gene 4312); assay: BSK_MyoF_MMP1: BioMAP Diversity Plus: MyoF Assay for Matrix Metallopeptidase 1 (MMP1) Biomarker Activity (AID 2284268); conditions: primary human lung fibroblasts
# How it was run: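 Lung fibroblast cultures were dosed with test chemicals and, after 24 h, MMP1 levels were measured by ELISA; responses were referenced to DMSO and analysed for increases.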
# [10] = read-out: TIMP metallopeptidase inhibitor 1 (TIMP1), TIMP1 (gene 7076); assay: BSK_MyoF_TIMP1: BioMAP Diversity Plus: MyoF Assay for TIMP metallopeptidase inhibitor 1 (TIMP1) Biomarker Activity (AID 2284269); conditions: primary human lung fibroblasts
# How it was run: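 TIMP-1 levels were determined by ELISA in human lung fibroblasts treated for 24 h. DMSO served as negative control and baseline for upward curve fitting.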
# [11] = read-out: Matrix Metallopeptidase 1 (MMP1), MMP1 (gene 4312); assay: BSK_BF4T_MMP1: BioMAP Diversity Plus: BF4T Assay for Matrix Metallopeptidase 1 (MMP1) Biomarker Activity (AID 2284270); conditions: primary human bronchial epithelial cells with fibroblasts
# How it was run: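 MMP-1 quantified by ELISA in primary human bronchial epithelial/dermal fibroblast co-cultures, 24 hours post-dosing, with DMSO as baseline; parallel sulforhodamine B staining (560 nm) tracks overt cytotoxicity.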
# [12] = read-out: Matrix Metallopeptidase 3 (MMP3), MMP3 (gene 4314); assay: BSK_BF4T_MMP3: BioMAP Diversity Plus: BF4T Assay for Matrix Metallopeptidase 3 (MMP3) Biomarker Activity (AID 2284271); conditions: primary human bronchial epithelial cells with fibroblasts
# How it was run: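 MMP-3 level read by ELISA after 24 h chemical exposure of bronchial epithelial cell/dermal fibroblast co-cultures, fitted upward relative to DMSO. Parallel cultures stained with 0.1% SRB after TCA fixation gauge overt cytotoxicity.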
# [13] = read-out: Tissue plasminogen activator (tPA), PLAT (gene 5327); assay: BSK_BF4T_tPA: BioMAP Diversity Plus: BF4T Assay for Tissue plasminogen activator (tPA) Biomarker Activity (AID 2284272); conditions: primary human bronchial epithelial cells with fibroblasts
# How it was run: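 tPA level quantified by ELISA at 24 h post-treatment in bronchial epithelial/dermal fibroblast co-cultures, gain of signal scored against DMSO baseline. Parallel cultures stained with 0.1% SRB (560 nm) to flag overt cytotoxicity.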
# [14] = read-out: Plasminogen Activator Inhibitor-1 (PAI1), SERPINE1 (gene 5054); assay: BSK_BF4T_PAI1: BioMAP Diversity Plus: BF4T Assay for Plasminogen Activator Inhibitor-1 (PAI1) Biomarker Activity (AID 2284273); conditions: primary human bronchial epithelial cells with fibroblasts
# How it was run: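 PAI-1 levels quantified by ELISA 24 h post-dosing in bronchial epithelial cell plus dermal fibroblast cultures. Signal gain referenced to DMSO baseline. Sulforhodamine B total-protein staining of parallel wells checked cytotoxicity.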
# [15] = BSK_BF4T_SRB: Viability Assessment in the BioMAP Diversity Plus: BF4T Assay (AID 2284274); conditions: primary human bronchial epithelial cells with fibroblasts
# How it was run: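 Cytotoxicity measured as total protein: cells fixed with 10% TCA, stained with 0.1% SRB, read at 560 nm. Bronchial epithelial/dermal fibroblast co-culture, 24 h after dosing, with positive-direction fitting relative to DMSO.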
# [16] = read-out: urokinase Plasminogen Activator (uPA), PLAU (gene 5328); assay: BSK_BF4T_uPA: BioMAP Diversity Plus: BF4T Assay for urokinase Plasminogen Activator (uPA) Biomarker Activity (AID 2284275); conditions: primary human bronchial epithelial cells with fibroblasts
# How it was run: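 uPA levels measured by ELISA at 24 hours in BF4T cultures (bronchial epithelial cells plus dermal fibroblasts) and compared with DMSO; cytotoxicity tracked in parallel cultures by sulforhodamine B staining.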
# [17] = read-out: Matrix Metallopeptidase 9 (MMP9), MMP9 (gene 4318); assay: BSK_BF4T_MMP9: BioMAP Diversity Plus: BF4T Assay for Matrix Metallopeptidase 9 (MMP9) Biomarker Activity (AID 2284276); conditions: primary human bronchial epithelial cells with fibroblasts
# How it was run: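 MMP-9 levels were measured by ELISA after 24 h exposure of bronchial epithelial cell/dermal fibroblast co-cultures, with DMSO as baseline. Parallel cultures were stained with 0.1% SRB after TCA fixation, read at 560 nm, to flag overt cytotoxicity.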
# [18] = read-out: Interleukin-8 (IL8), CXCL8 (gene 3576); assay: BSK_IMphg_IL8: BioMAP Diversity Plus: IMphg Assay for Interleukin-8 (IL8) Biomarker Activity (AID 2284277); conditions: primary human endothelial cells with macrophages
# How it was run: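 IL-8 levels were measured by ELISA 24 h after dosing in primary human venular endothelial cell–macrophage cultures, referenced to DMSO; parallel SRB staining monitored overt cytotoxicity.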
# [19] = read-out: Vascular cell adhesion molecule 1 (VCAM1), VCAM1 (gene 7412); assay: BSK_IMphg_VCAM1: BioMAP Diversity Plus: IMphg Assay for Vascular cell adhesion molecule 1 (VCAM1) Biomarker Activity (AID 2284286); conditions: primary human endothelial cells with macrophages
# How it was run: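 ELISA read-out of VCAM-1 on venular endothelial cell/macrophage co-cultures at 24 h post-treatment, with DMSO as baseline and positive-direction fitting. Parallel sulforhodamine B total-protein staining (560 nm) served as the overt cytotoxicity measure.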
structure (smiles),measurement,setting,value
CCCCCCCCCCCC(=O)N(C)CC(=O)O,outcome,[1],inactive
same,outcome,[2],inactive
same,outcome,[3],inactive
same,outcome,[4],inactive
same,outcome,KRT18 (gene 3875),inactive
same,outcome,[5],inactive
same,outcome,[6],inactive
same,AC50,[7],5.84 µM (active)
same,outcome,[7],inactive
COC(OC)(C(=O)c1ccccc1)c1ccccc1,outcome,[8],inactive
same,outcome,[9],inactive
same,outcome,[10],inactive
CCc1cccc(C)c1N(C(=O)CS(=O)(=O)O)C(C)COC (configuration not stated),outcome,[8],inactive
same,outcome,[9],inactive
same,outcome,[10],inactive
CC(CCC(=O)O)(c1ccc(O)cc1)c1ccc(O)cc1,outcome,[1],inactive
same,outcome,[2],inactive
same,outcome,[3],inactive
same,outcome,[4],inactive
same,outcome,KRT18 (gene 3875),inactive
same,outcome,[5],inactive
same,outcome,[6],inactive
same,outcome,[7],inactive
CCOC(=O)C1=NN(c2ccc(Cl)cc2Cl)C(C)(C(=O)OCC)C1 (configuration not stated),outcome,[8],inactive
same,outcome,[9],inactive
same,outcome,[10],inactive
Oc1ccccc1Cc1ccccc1O,outcome,[1],inactive
same,outcome,[2],inactive
same,outcome,[3],inactive
same,outcome,[4],inactive
same,outcome,KRT18 (gene 3875),inactive
same,AC50,[5],20 µM (active)
same,outcome,[5],inactive
same,outcome,[6],inactive
same,outcome,[7],inactive
CC(C)C(=O)OCCc1ccccc1,outcome,[1],inactive
same,outcome,[2],inactive
same,outcome,[3],inactive
same,outcome,[4],inactive
same,AC50,KRT18 (gene 3875),0.522 µM (active)
same,outcome,KRT18 (gene 3875),inactive
same,outcome,[5],inactive
same,outcome,[6],inactive
same,outcome,[7],inactive
C=CC(=O)OCCCCCCOC(=O)C=C,AC50,[8],20 µM (active)
same,AC50,[9],4.83 µM (active)
same,AC50,[10],29.4 µM (active)
C[N+](C)(C)CCCNS(=O)(=O)C(F)(F)C(F)(F)C(F)(F)C(F)(F)C(F)(F)C(F)(F)C(F)(F)C(F)(F)F,AC50,[8],37.6 µM (active) and 38.7 µM (active)
same,AC50,[9],49.2 µM (active) and 41 µM (active)
same,outcome,[10],inactive
same,outcome,[11],inactive
same,AC50,[12],52.2 µM (active) and 51.4 µM (active)
same,AC50,[13],8.18 µM (active) and 7.16 µM (active)
same,outcome,[14],inactive
same,outcome,[15],inactive
same,outcome,[16],inactive
same,AC50,[17],9.46 µM (active) and 30 µM (active)
same,AC50,[18],43 µM (active) and 30 µM (active)
same,outcome,[1],inactive
same,outcome,[2],inactive
same,AC50,[3],18.1 µM (active)
same,outcome,[4],inactive
same,outcome,KRT18 (gene 3875),inactive
same,outcome,[5],inactive
same,outcome,[6],inactive
same,AC50,[7],44.8 µM (active) and 44.4 µM (active)
same,AC50,[19],13.9 µM (active) and 22.4 µM (active)
